Bioassay records deposited in PubChem BioAssay by National Center for Advancing Translational Sciences (NCATS).
Pf growth 96h – inhibits malaria parasite growth, 96 h. P. falciparum luciferase reporter growth, 96 h. Potency, µM (titrated, usually from 28.7 µM), most hits filed as inhibitors. hit rate 6.9% among 320,000. AID 504834
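Compounds incubated with erythrocytes infected by luciferase-expressing P. falciparum (2% hematocrit, 0.05% parasitemia final) for 96 hours, 37 C in 5% CO2. Growth inhibition scored as decreased luciferase luminescence.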
SARS PLpro yeast – blocks SARS-CoV papain-like protease in a yeast assay. S. cerevisiae expressing SARS-CoV PLpro, growth rescue. Potency, µM (series often up to 32.9 µM), usual class: activators. hit rate 0.19% among 330,000. AID 485353; calls by dose curve; also: nearly all actives have a fitted effect of over 55% in size
HCMV antiviral – inhibitors of human cytomegalovirus | HFF cells, HCMV-luciferase reporter, 72 h; hits give low values | activity change, negative = inhibition, % at 57.5 µM | hit rate 4.5% among 410,000 | AID 1259415; in the data active = activity change below about -60%; inconclusive = no clear call, values can overlap the other calls; inactive = above about -39%
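Two-dose cell screen: HFF monolayers treated with compounds and infected with luciferase-expressing HCMV at 1 PFU/cell, 72 h at 37C, then lysed for luciferase measurement.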
Pf growth 48h – P. falciparum growth inhibition at 48 hours (one generation); Potency, µM (highest dose often 28.7 µM), usual class: inhibitors; AID 504832; P. falciparum luciferase growth in erythrocytes, 48 h; hit rate 5.9% among 310,000
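Read-out is firefly luciferase luminescence from an integrated reporter in P. falciparum, so falling signal marks reduced parasite growth. Infected erythrocytes were at 2% hematocrit and 0.1% parasitemia (final) in Albumax-supplemented RPMI 1640.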
HCV inh – HCV inhibition | Huh7.5.1 HCVcc-Cre infection, luciferase reporter, 44 h | Potency, µM (doses to about 41.8 µM), hits mostly inhibitors | hit rate 3.4% among 340,000
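Infectious HCV cell culture screen: compound-treated cells (1,000/well, pre-plated 4 h) are infected with HCVcc-Cre at roughly 0.5 moi and grown 44 h. Infection is quantified by luciferase signal after 15 min substrate incubation at room temperature.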
Sm TGR inh – S. mansoni TGR enzyme inhibition. purified TGR, DTNB reduction, TNB absorbance 405 nm. hit rate 3% among 360,000. Potency, µM (series often up to 114 µM), most hits filed as inhibitors; also: nearly all actives have a fitted effect of over 60% in size
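TGR 20 nM + NADPH 100 uM (dispensed conc.), cpd preinc 15 min RT; start with NADPH (500 uM addition) then DTNB (15 mM addition). Kinetic TNB absorbance, 405 nm filter. Four-parameter Hill fit across titration.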
A number is an active result; . = inactive; ? = inconclusive; / = not tested or not shown; + = active, no number; [ ] = dose if it differs, or a comment. A selection: hits, their analogues and other compounds. The true share with any hit is near 15%. Unless noted, calls follow the shape of the dose curve; as a rule, active = well fitted curve in the direction sought with a large enough effect; inconclusive = small, poorly fitted or top-dose-only effect, or another doubt; inactive = no such curve, though single readings can be large; an effect the other way counts as inactive or inconclusive.

SMILES | Pf growth 96h | SARS PLpro yeast | HCMV antiviral | Pf growth 48h | HCV inh | Sm TGR inh
COc1cccc(NC(=O)CN(C)C(=O)c2c(C)noc2C)c1 | . | . | . | . | . | .
O=C(c1ccc2oc(CCc3ccccc3)nc2c1)N1CC[C@H](O)C1 | 7.38µM | . | . | . | . | .
Cc1ccc(S(=O)(=O)c2nc(S(C)(=O)=O)sc2NCc2ccccc2)cc1 | / | / | . | / | / | .
CC1CCc2c(sc3ncnc(SCC(=O)N(C)C4CCS(=O)(=O)C4)c23)C1 (stereo not drawn) | / | . | + | / | . | /
COc1ccc(NC(=O)CC2C(=O)N(c3ccc(F)cc3)C(=O)N2Cc2ccc3c(c2)OCO3)cc1 (stereo not drawn) | / | / | . | / | / | .
CN(Cc1ccccc1)S(=O)(=O)c1ccc(NC(=S)NC(=O)C(C)(C)C)cc1 | . | . | . | ? | . | ?
CC(C)N(C(=O)Cn1cc(S(=O)(=O)CC(=O)NCc2ccccc2)c2ccccc21)C(C)C | . | . | . | . | . | .
NS(=O)(=O)c1ccc(NC(=S)NC(=O)C2CCCC2)cc1 | 1.9µM | . | . | . | . | ?
CSc1nccc(N2CCN(c3ccc(F)cc3)CC2)n1 | 12µM | . | ? | ? | ? | .
COc1ccccc1/C=C/C(=O)N1CCN(S(=O)(=O)c2cc(C)ccc2C)CC1 | ? | . | . | 14.7µM | ? | .
COCCNC(=O)CN1CCC(NC(=O)Nc2ccccc2)CC1 | / | . | . | . | . | .
COc1ccccc1NC(=S)N(CCc1nc2cc(C)c(C)cc2[nH]1)Cc1cccnc1 | ? | . | . | 10µM | ? | .
O=C(CSc1nnc(-c2ccc(Cl)cc2)n1Cc1ccco1)c1cccs1 | ? | . | . | ? | . | 28µM
CCOc1cc(CN2CCN(C(=O)c3cccc4ccccc34)CC2)ccc1OC | ? | . | . | 8.3µM | ? | .
Oc1ccccc1CNCC12CC3CC(CC(C3)C1)C2 | 0.083µM | . | . | 0.1µM | . | .
Cc1ccc(Nc2nnc(SCC(=O)NCc3ccco3)s2)cc1 | ? | . | . | 5.86µM | . | .
CC1CCCN(C(=O)c2ccc3c(=O)n4nc(Nc5ccccc5)sc4nc3c2)C1 (stereo not drawn) | / | / | . | / | / | /
COc1cccc(/C=N/NC(=O)c2cnccn2)c1 | . | . | . | . | . | .
CCc1ccc(CNC(=O)Cn2c(-c3cccs3)cc3cc(F)ccc32)cc1 | / | / | -65 | / | / | .
COC(=O)C1(C(F)(F)F)N=C(C(F)(F)F)Nc2ccc(Cl)cc21 (stereo not drawn) | . | . | -102 | . | . | .
CCOC(=O)c1[nH]c(C)c(C(=O)Nc2ccccc2C)c1C | . | . | . | . | ? | .
CN(CCCNC(=O)c1ccccc1F)CCCNC(=O)c1ccccc1F | 9.3µM | . | . | ? | . | .
CCC(c1nnnn1CCOC)N(Cc1ccc(C)cc1)Cc1cc2cc(OC)ccc2[nH]c1=O (stereo not drawn) | . | . | . | 10.4µM | . | .
CC(C)(C)n1nnnc1C(CCc1ccccc1)N1CCC(n2c(=O)[nH]c3ccccc32)CC1 (stereo not drawn) | / | / | -99 | / | / | /
CN(C)S(=O)(=O)c1cccc(C(=O)NCc2ccco2)c1 | .[5.75 µM] | . | . | . | . | 44.7µM
SMILES | Pf growth 96h | SARS PLpro yeast | HCMV antiviral | Pf growth 48h | HCV inh | Sm TGR inh
CCOC(=O)c1c(NC(=O)c2cc(-c3ccc(O)cc3)on2)sc(C(C)=O)c1C | . | . | . | . | .[8.37 µM] | .
CC1(C(=O)NS(=O)(=O)c2cccc(F)c2)CCN1C(=O)CCc1ccccc1 (stereo not drawn) | / | / | . | / | / | /
CCOC(=O)c1ccc(Nc2nc(C(=O)OCC)nc3ccccc23)cc1 | . | . | ? | 9.3µM | ? | .
CCC(C)(C)C1CCC2(CC1)NC(=O)N(CC(=O)NCCc1ccc(OC)c(OC)c1)C2=O (stereo not drawn) | ? | . | . | 12µM | ? | .
CCOC(=O)c1c(C)oc2nc(C)nc(N(C)Cc3ccccc3)c12 | / | / | . | / | / | .
CCCCC(=O)NC1(C(F)(F)F)C(=O)N(CC(C)C)C2=C1C(=O)CC(C)(C)C2 (stereo not drawn) | . | . | . | . | . | .
O=C1OCc2cc(NS(=O)(=O)c3cccs3)ccc21 | . | . | -62.7 | . | . | .
CN(CC(=O)Nc1ccccc1Cl)C(=O)COC(=O)c1cnccn1 | . | . | . | . | . | .
O=C1N(Cc2cccnc2)C[C@@H]2C[C@@H](c3ccccc3C(F)(F)F)N3CCC[C@@]123 | ? | . | . | ? | . | .
C/C(=N/NS(=O)(=O)c1ccc(Cl)cc1)c1cccc(NC(=O)c2ccc(Cl)cc2Cl)c1 | . | . | . | ? | . | .
COC(=O)C1=C(C)N(Cc2ccccc2)C(=NCc2cccc(C(F)(F)F)c2)N[C@H]1c1cccc(F)c1 | ? | . | -98 | 6.6µM | ? | .
O=C1N/C(=C/c2ccc(N3CCOCC3)o2)C(=O)N1c1ccccc1 | . | . | . | . | ? | 8.91µM
CCOc1ccc(-c2nc3n(c(=O)c2C#N)CCCS3)cc1 | . | . | -91 | . | ? | .
O=C(Nc1ccc(S(=O)(=O)Nc2ccc(F)cc2)cc1)c1ccc(CN2CCOCC2)cc1 | . | . | -65 | ? | 1µM | .
COc1ccccc1NC(=O)Cn1c(=O)n(CCc2ccccc2)c(=O)c2c3c(sc21)CN(C(C)=O)CC3 | / | / | -91.6 | / | / | .
O=C(CSc1nnc(NC(=O)C2CCC2)s1)Nc1ccc(N2CCOCC2)cc1 | . | . | -108 | . | . | .
COc1ccc(CN2CCNC(=O)C2CC(=O)N(C)C2CCOCC2)c(F)c1 (stereo not drawn) | ? | . | . | . | . | ?
COCCNC(=O)Cn1cc(S(=O)(=O)N2CCN(c3ccccc3F)CC2)c2ccccc2c1=O | . | . | . | . | . | .
COc1ccc(Cl)cc1NC(=O)CN(C)C(=O)/C=C/c1ccco1 | / | . | . | / | . | /
COc1ccc(CNC(=O)O[C@H]2Cn3c(=O)ccc(=O)n3[C@@H]3CN(S(=O)(=O)c4ccc(C)cc4)C[C@]23O)cc1OC | / | / | . | / | / | /
CC(=O)c1ccc(NC(=O)CCc2c(C)nn(-c3ccc4nncn4n3)c2C)cc1 | / | / | . | / | / | .
c1csc(CCNc2ncnc3sc4c(c23)CCC4)c1 | ? | . | -89 | / | 7.9µM | .
